{"source": "PubChem BioAssay (NCATS)", "note": "Values without a mark were called inactive. Results filed as inconclusive are left out. Calls of active or inactive are those of the source. Calls come from the whole dose curve; as a rule, active = well fitted curve in the direction sought with a large enough effect; inconclusive = small, poorly fitted or top-dose-only effect, or another doubt; inactive = no such curve, though single readings can be large; an effect the other way counts as inactive or inconclusive."}
{"experiment": "Cell Viability - LYMP2-001 (AID 921);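 note: cells exposed to compound for 24 h at 37 °C; nearly all actives have a fitted effect of over 70% in size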; note: potency is the fitted concentration of half-maximal effect;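 for activity change, negative = cytotoxic: 0% = DMSO only and full inhibition = tetraoctylammonium bromide control wells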", "settings": "LYMP2-001 lymphoblastoid cell viability; series mostly up to 92.2 µM; activity change, negative = cytotoxic: at the top concentration", "how_it_was_run": "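CellTiter-Glo luminescence (intracellular ATP) after 24 hr compound exposure at 37 C, 2500 lymphoblastoid cells/well in complete medium. AC50 fitted with standard Hill equation; tetraoctylammonium bromide positive control.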", "units": {"activity change, negative = cytotoxic": "%"}}
{"smiles": "Oc1ccccc1-c1ccccc1", "activity change, negative = cytotoxic": 2.74}
{"smiles": "Oc1ccc(Cl)cc1Cc1ccccc1", "activity change, negative = cytotoxic": 13.4}
{"smiles": "OCCOc1ccccc1", "activity change, negative = cytotoxic": -6.09}
{"smiles": "c1ccc2c(c1)Nc1ccccc1S2", "activity change, negative = cytotoxic": -23.2}
{"smiles": "CCOP(=S)(OCC)Oc1cc(C)nc(C(C)C)n1", "activity change, negative = cytotoxic": -22.5}
{"smiles": "N[C@@H](Cc1ccc(N(CCCl)CCCl)cc1)C(=O)O", "Potency": "39.8 µM (active)"}
{"experiment": "Confirmation and Secondary Assay for Modulators of Hemoglobin Beta Chain Splicing at IVS2 705 locus (AID 930);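 note: HeLa cells stably expressing the EGFP-705 splicing reporter; GFP fluorescence per well restored by corrected splicing of the IVS2-705 intron in EGFP; % of control where 0% means no effect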", "settings": "HeLa EGFP-705 splicing reporter, GFP fluorescence, 48 h; series mostly up to 46.1 µM; activation: at the top concentration", "how_it_was_run": "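Read-out: total peak GFP fluorescence per well (488 nm excitation, 500-520 nm emission) by laser-scanning cytometry. Cells: HeLa EGFP-705 splicing reporter, 2 days compound exposure in Optimem/2% FCS.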"}
{"smiles": "CC(C)(C)NCC(O)c1cc(Cl)c(N)c(Cl)c1", "note": "(stereo not drawn)", "activation": "0.0104%"}
{"smiles": "O=[N+]([O-])c1cc([As](=O)(O)O)ccc1O", "activation": "-0.776%"}
{"smiles": "NCCc1cc(O)c(O)cc1O", "activation": "0.0855%"}
{"smiles": "Cc1ccc(-c2nc3ccc(C)cn3c2CC(=O)N(C)C)cc1", "activation": "2.04%"}
{"smiles": "CC[N+]1(C)CCCC(OC(=O)C(O)(c2ccccc2)c2ccccc2)C1", "note": "(stereo not drawn)", "activation": "-0.198%"}
{"smiles": "CCC1(C2=NCCN2)Cc2ccccc2O1", "note": "(stereo not drawn)", "activation": "0.54% [at 38.3 µM]"}
{"smiles": "CC(C)=CC1C(C(=O)OCc2cccc(Oc3ccccc3)c2)C1(C)C", "note": "(stereo not drawn)", "activation": "-0.802%"}
{"smiles": "CC(CCc1ccccc1)NC(C)C(O)c1ccc(O)cc1", "note": "(stereo not drawn)", "activation": "0.591%"}
{"smiles": "CC(=O)Nc1cc([As](=O)(O)O)ccc1O", "activation": "-0.679%"}
{"smiles": "COc1ccc(C(CN(C)C)C2(O)CCCCC2)cc1", "note": "(stereo not drawn)", "activation": "-1.09%"}
{"smiles": "CC(C)CC(N(C)C)C1(c2ccc(Cl)cc2)CCC1", "note": "(stereo not drawn)", "activation": "2.55%"}
{"smiles": "CCC(COC(=O)c1cc(OC)c(OC)c(OC)c1)(c1ccccc1)N(C)C", "note": "(stereo not drawn)", "activation": "-0.62%"}
{"smiles": "CC(C)=CCOc1c2occc2cc2ccc(=O)oc12", "activation": "2.37%"}
{"smiles": "Clc1ccc(COC(Cn2ccnc2)c2ccc(Cl)cc2Cl)cc1", "note": "(stereo not drawn)", "activation": "0.964%"}
{"experiment": "MultiTox-Fluor Cytotoxicity Assay - LYMP1-001 - Dead Cells (AID 946);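 note: cells exposed to compound for 16 h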; note: potency is the fitted concentration of half-maximal effect;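 for cytotoxicity (dead cells): 0% = DMSO and 100% = tetraoctylammonium bromide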", "settings": "LYMP1-001 lymphoblastoid cells, dead-cell protease fluorescence; series mostly up to 92.2 µM; cytotoxicity (dead cells): at the top concentration", "how_it_was_run": "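Seed 2500 LYMP1-001 cells/well, incubate 5 hr at 37 C; add compound, 16 hr at 37 C; add MultiTox-Fluor reagent, 60 min RT; read dead-cell fluorescence Ex/Em=485/520. Normalize to DMSO and 15 uM tetraoctylammonium bromide.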", "units": {"cytotoxicity (dead cells)": "%"}}
{"smiles": "Oc1ccccc1-c1ccccc1", "cytotoxicity (dead cells)": -5.44}
{"smiles": "C[C@]12C/C(=C/O)C(=O)C[C@@H]1CC[C@@H]1[C@@H]2CC[C@@]2(C)[C@H]1CC[C@]2(C)O", "Potency": "50.1 µM (active)"}
{"smiles": "CC(=O)Oc1ccccc1C(=O)Nc1ncc([N+](=O)[O-])s1", "Potency": "39.8 µM (active)"}
{"smiles": "Oc1ccc(Cl)cc1Cc1ccccc1", "cytotoxicity (dead cells)": -15.2}
{"smiles": "OCCOc1ccccc1", "cytotoxicity (dead cells)": -0.223}
{"smiles": "c1ccc2c(c1)Nc1ccccc1S2", "cytotoxicity (dead cells)": -12.2}
{"smiles": "CCOP(=S)(OCC)Oc1cc(C)nc(C(C)C)n1", "cytotoxicity (dead cells)": -0.764}
{"experiment": "MultiTox-Fluor Cytotoxicity Assay - LYMP1-001 - Live Cells (AID 947);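 note: 0% = DMSO only and full inhibition = tetraoctylammonium bromide control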", "settings": "LYMP1-001 lymphoblastoid cells, live-cell protease fluorescence viability; series mostly up to 92.2 µM; activity change, negative = cytotoxicity: at the top concentration", "units": {"activity change, negative = cytotoxicity": "%"}}
{"smiles": "Oc1ccccc1-c1ccccc1", "activity change, negative = cytotoxicity": -14.2}
{"smiles": "Oc1ccc(Cl)cc1Cc1ccccc1", "activity change, negative = cytotoxicity": -25.8}
{"smiles": "OCCOc1ccccc1", "activity change, negative = cytotoxicity": 12.3}
{"smiles": "c1ccc2c(c1)Nc1ccccc1S2", "activity change, negative = cytotoxicity": -17.4}
{"smiles": "CCOP(=S)(OCC)Oc1cc(C)nc(C(C)C)n1", "activity change, negative = cytotoxicity": -0.444}
{"smiles": "N[C@@H](Cc1ccc(N(CCCl)CCCl)cc1)C(=O)O", "activity change, negative = cytotoxicity": 3.52}
